FBW7 activator = human FBW7 E3 ligase activation, primary screen; normalized activity (activation), % at 26.1 µM; hit rate 0.13% among 650,000; Q969H0; AlphaScreen FBW7–phospho-cyclin E peptide binding, activator screen; in the data active = normalized activity above about 1.9%;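 note: purified mutant Fbw7 with reduced substrate affinity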
Target sequence (Q969H0 whole entry, looked up): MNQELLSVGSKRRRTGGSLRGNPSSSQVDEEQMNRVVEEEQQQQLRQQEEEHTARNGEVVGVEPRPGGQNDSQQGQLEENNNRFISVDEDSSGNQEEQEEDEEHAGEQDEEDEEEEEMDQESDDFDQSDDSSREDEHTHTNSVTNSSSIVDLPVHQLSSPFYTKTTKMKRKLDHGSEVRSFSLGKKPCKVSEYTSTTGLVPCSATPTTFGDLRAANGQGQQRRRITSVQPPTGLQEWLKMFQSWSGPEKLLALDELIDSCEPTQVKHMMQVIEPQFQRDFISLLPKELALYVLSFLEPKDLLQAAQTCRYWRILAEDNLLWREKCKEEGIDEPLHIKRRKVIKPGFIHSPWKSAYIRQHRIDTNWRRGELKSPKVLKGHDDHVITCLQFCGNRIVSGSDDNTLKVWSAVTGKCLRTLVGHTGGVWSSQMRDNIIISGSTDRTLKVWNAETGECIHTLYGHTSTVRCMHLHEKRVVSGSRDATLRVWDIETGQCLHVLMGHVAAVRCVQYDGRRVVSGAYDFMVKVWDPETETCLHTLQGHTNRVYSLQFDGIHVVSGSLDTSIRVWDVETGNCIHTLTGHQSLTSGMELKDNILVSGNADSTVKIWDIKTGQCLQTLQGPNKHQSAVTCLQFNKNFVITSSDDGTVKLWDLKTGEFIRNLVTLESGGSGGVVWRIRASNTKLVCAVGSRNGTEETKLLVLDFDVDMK
GPR151 activ = activators of human GPR151 | Q8TDV0 | PathHunter beta-arrestin GPR151 cells, luminescence | activation, % at 11.2 µM | hit rate 1% among 650,000 | AID 1508602; in the data active = activation above about 4.9%;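 note: 0% = median of compound wells and 100% = cells with positive control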
TEAD-YAP block = TEAD-YAP interaction inhibition; hit rate 1.4% among 640,000; inhibition, % at 9.12 µM; HEK-TIYL cells, TEAD-Gal4/YAP UAS-luciferase luminescence; in the data active = inhibition above about 32%;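 note: 0% = median of test compound wells and 100% = reference inhibitor wells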
MITF inh = inhibitors of human MITF; hit rate 0.91% among 650,000; AlphaScreen MITF homodimerization, bead proximity signal; inhibition, % at 2.6 µM; in the data active = inhibition above about 50%;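 note: 0% = vehicle wells with protein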
GPR151 confirm = human GPR151 activation, confirmation screen; shares compounds with GPR151 activ; GPR151 PathHunter beta-arrestin cells, luminescence, 90 min; % of EA-reagent control over plate median; activation, % at 11.2 µM; 6,700 tested, under 10 active; AID 1508609;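 active = mean percent activation across replicates above the confirmation screen cutoff of 4.91%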
GPR119 counter = activates human GPR119 in a GPR151 counter-screen. GPR119 PathHunter beta-arrestin cells, luminescence, 90 min; 0 = compound-well median, 100 = enzyme-acceptor control. hit rate 0.3% among 6,700. activation, % at 11.2 µM. shares compounds with GPR151 activ;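 active = mean percent activation in the counterscreen above 29.09%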;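 note: counterscreen on off-target GPR119 to flag nonselective hits from the GPR151 activator screen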
Starred values were filed as active, the others as inactive; ! = not active in a repeat. Rows were chosen to be rich in hits. Some 3.5% of all compounds tested hit in one or more screens of this group.

Cc1cc(C(=O)COC(=O)C(C)NC(N)=O)c(C)n1-c1ccc(OC(F)F)cc1 (stereo not drawn) was read as FBW7 activator -0.2, GPR151 activ -0.9, TEAD-YAP block 8.2 and MITF inh 8.7.
Screening CCOc1ccccc1CN1CCN(Cc2cccc(F)c2)CC1CCO (stereo not drawn) returned FBW7 activator -0.1, GPR151 activ 5.4*, TEAD-YAP block -8.6, MITF inh -10.9, GPR151 confirm -1.3 and GPR119 counter -13.3.
CCN(CC)S(=O)(=O)c1cc(C(=O)N2CCN(C(=O)c3ccc(Cl)c(S(=O)(=O)N(CC)CC)c3)CC2)ccc1Cl was read as FBW7 activator 0.1, GPR151 activ 1.7, TEAD-YAP block -4.5 and MITF inh 2.6.
Screening c1ccc(-c2cnc3ccc(NC4CCOCC4)nn23)cc1 returned FBW7 activator -0.7, GPR151 activ -0.1, TEAD-YAP block 22.7 and MITF inh -5.3.
For Cc1nc(SC2CCCCC2=O)c(C#N)c(-c2cccs2)c1C(=O)Nc1ccccc1 (stereo not drawn) the results were FBW7 activator 0.0, GPR151 activ 5.1*, TEAD-YAP block 8.3, MITF inh 3.4, GPR151 confirm -1.0 and GPR119 counter -8.1.
For Cc1cccc(CN2C(=O)C(=O)c3ccccc32)c1 the results were FBW7 activator 0.2, GPR151 activ 1.3, TEAD-YAP block 15.2 and MITF inh 17.2.
C=CCSc1nc2c(c(=O)n1Cc1ccccc1)C(CC)(CC)Cc1ccccc1-2 was read as FBW7 activator 0.1, GPR151 activ -1.1, TEAD-YAP block 2.7 and MITF inh -11.7.
Screening CC1CCCC(NC(=O)c2ccc(CNS(=O)(=O)c3ccc(Cl)cc3)cc2)C1C (stereo not drawn) returned FBW7 activator -0.1, GPR151 activ -1.1, TEAD-YAP block 4.7 and MITF inh -1.1.
For CCN(CC)C(=O)C1CCCN(c2nc(C)cc(Nc3ccc(Oc4ccccc4)cc3)n2)C1 (stereo not drawn) the results were FBW7 activator 0.0, GPR151 activ 12.1*, TEAD-YAP block 13.5, MITF inh -2.4, GPR151 confirm 1.0 and GPR119 counter 3.6.
COC(=O)CSc1nnc(CNC(=O)c2cccc(C)c2)n1C was read as FBW7 activator 0.0, GPR151 activ 0.6, TEAD-YAP block 1.9 and MITF inh 5.3.
Screening CCN(/N=C/c1ccc(OC)cc1)c1cc(=O)n(C)c(=O)[nH]1 returned FBW7 activator 0.7, GPR151 activ -0.7, TEAD-YAP block -9.2 and MITF inh 22.8.
Cc1ccnc(NS(=O)(=O)c2ccc(NC(=O)Nc3cccc(Cl)c3)cc2)n1 was read as FBW7 activator 0.0, GPR151 activ 0.2, TEAD-YAP block -0.2 and MITF inh 30.5.
`CCc1ccc2oc(-c3cc(NC(=O)c4cccc(C)c4)ccc3O)nc2c1` gave FBW7 activator -0.1, GPR151 activ 0.6, TEAD-YAP block -8.6 and MITF inh -1.8.
Ic1ccc(-c2ncc3ccccn23)cc1 was read as FBW7 activator -0.1, GPR151 activ 0.2, TEAD-YAP block -56.5 and MITF inh 11.2.
CCOC(=O)C1CCN(c2c(NCCCc3ccccc3)c(=O)c2=O)CC1 was read as FBW7 activator -0.2, GPR151 activ 9.9*, TEAD-YAP block -4.5, MITF inh 4.1, GPR151 confirm 0.3 and GPR119 counter 3.8.
COCCCNc1nc2nonc2nc1N(C)Cc1ccc(F)cc1 was read as FBW7 activator 0.1, GPR151 activ 5.8*, TEAD-YAP block -1.6, MITF inh 8.3, GPR151 confirm 0.7 and GPR119 counter 4.6.
For CCN(CC)C(=O)C1CCCN(c2nc(NCCN(C(C)C)C(C)C)c3ncn(C(C)C)c3n2)C1 (stereo not drawn) the results were FBW7 activator 0.1, GPR151 activ 1.7, TEAD-YAP block 11.0 and MITF inh -6.0.
`Cc1nnc(SCC(=O)N2c3ccccc3Sc3ccccc32)n1N` gave FBW7 activator -0.1, GPR151 activ 7.4*, TEAD-YAP block 9.2, MITF inh 7.7, GPR151 confirm 0.1 and GPR119 counter -2.5.
For Cc1ccc(CC(CC(=O)O)C(=O)O)cc1 (stereo not drawn) the results were FBW7 activator 0.1, GPR151 activ 6.8*, TEAD-YAP block -1.2, MITF inh 0.6, GPR151 confirm -0.9 and GPR119 counter -13.5.
`CC(C)OC(=O)c1cccc(C(=O)Oc2ccc(Br)cc2)n1` gave FBW7 activator 0.1, GPR151 activ 6.7*, TEAD-YAP block 12.6, MITF inh 8.2, GPR151 confirm -0.5 and GPR119 counter -8.3.
`CCC(=O)NC(c1ccc(Cl)cc1)c1cc(Cl)c2cccnc2c1O` (stereo not drawn) gave FBW7 activator 0.2, GPR151 activ -0.7, TEAD-YAP block -2.2 and MITF inh -1.8.
`COc1ccc(NCC(=O)n2nc(C)cc2C)cc1` gave FBW7 activator 0.0, GPR151 activ 0.5, TEAD-YAP block 13.4 and MITF inh -0.4.
Screening Cc1c(Cl)cccc1NC(=O)N[C@H]1C[C@H]2C(=O)N[C@@H](CO)C(=O)N2C1 returned FBW7 activator 0.3, GPR151 activ 0.4, TEAD-YAP block -19.1 and MITF inh -9.0.
For CN1CCN(C(=O)c2cc(-c3ccc(Br)cc3)on2)CC1 the results were FBW7 activator -0.2, GPR151 activ -1.0, TEAD-YAP block -42.9 and MITF inh 1.7.
C#C[C@]1(O)CC[C@H]2[C@@H]3CCC4=Cc5oncc5CC4(C)[C@H]3CCC21C (stereo partly drawn) was read as FBW7 activator -0.1, GPR151 activ 5.5*!, TEAD-YAP block -14.7, MITF inh 1.2, GPR151 confirm 0.8 and GPR119 counter -1.6.
O=C(/C=C\c1ccc([N+](=O)[O-])cc1)Nc1nnc(-c2ccccc2)o1 was read as FBW7 activator 0.1, GPR151 activ 0.1, TEAD-YAP block -5.9 and MITF inh -0.1.
`COC(=O)c1ccc(NC(=O)COc2ccc(C34CC5CC(CC(C5)C3)C4)cc2)cc1` gave FBW7 activator 0.0, GPR151 activ 5.3*, TEAD-YAP block 6.9, MITF inh 4.5, GPR151 confirm -0.8 and GPR119 counter 3.4.
`CC(Cl)C(=O)N(Cc1ccccc1)Cc1ccccc1` (stereo not drawn) gave FBW7 activator 0.0, GPR151 activ 5.1*, TEAD-YAP block 8.0, MITF inh -17.7, GPR151 confirm -0.2 and GPR119 counter 8.0.
`O=C(COc1ccccc1)Nc1ccc(Br)cc1` gave FBW7 activator 0.1, GPR151 activ -0.6, TEAD-YAP block -41.4 and MITF inh 17.0.
Screening CC(C)N(CCNc1ccnc(-c2ccc(N3CCOCC3)nc2)n1)C(C)C returned FBW7 activator 0.0, GPR151 activ 1.7, TEAD-YAP block -9.5 and MITF inh 2.1.
